# Laboratory results reported in PubChem BioAssay (Tox21).
# Records with an inconclusive call do not appear. Values without a mark were called inactive. Calls follow the shape of the full dose curve.
# Assay: qHTS assay for small molecule agonists of the p53 signaling pathway - cell viability (AID 651633);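 also: p53RE-bla HCT reporter cells with a stable beta-lactamase p53 reporter; nearly all actives have a fitted effect of over 30% in size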
# Conditions: p53RE-bla HCT-116 viability, ATP luminescence, 16 h; series mostly up to 83.3 µM; activity change, negative = cytotoxicity: at the top concentration
# Description: National Center for Advancing Translational Sciences [NCATS]
# NIH Chemical Genomics Center [NCGC]
# U.S. Environmental Protection Agency [EPA]
# National Institutes of Environmental Health Sciences [NIEHS]
# National Toxicology Program [NTP]
# U.S. Food and Drug Administration [FDA]
# p53, a tumor suppressor protein, is activated following cellular insult, including DNA damage and other cellular stresses. The activation of p53 regulates cell fate by inducing DNA repair, cell cycle arrest, apoptosis, or cellular senescence. The activation of p53, therefore, is a good indicator of DNA damage and other cellular stresses. […] The activation of the reporter gene under culture conditions can be detected by fluorescence intensity. This cell line was used to screen the Tox21 compound library in a 1536-well plate format and to identify agonists that activate the p53 signaling pathway.
# Tox21 Assay Protocol Summary:
# The p53RE-bla cells were dispensed at 4,000 cells/5 ul/well in 1536-well black wall/clear bottom plates using a Multidrop dispenser. After the assay plates were incubated at a 37 C/5% CO2 incubator for 5 hours, 23 nL of compounds dissolved in DMSO, positive controls or DMSO only was transferred to the assay plate by a pin tool. The plates were incubated at 37 C for 16 hours. After 1 uL of LiveBLAzerTM B/G FRET substrate was added using a Flying Reagent Dispenser, the plates were incubated at room temperature for 2 hours, and fluorescence intensity was measured by an Envision plate reader.
# For cell viability readout that measures cytotoxicity, 4 ul/well of CellTiter-Glo reagent was added into the assay plates using a Flying Reagent Dispenser. After 30 min incubation at room temperature, the luminescence intensity in the plates was measured using a ViewLux plate reader.
# % is scaled to controls: 0 for no effect and ±100 for the full control effect.
row,Compound,"activity change, negative = cytotoxicity"
1,Cc1cc(C)c(C)c(O)c1,-4.4%
2,C/C(=C\C(C)CC(C)CC(C)C)C1CC(=O)OC1=O (stereo not given),11.3%
3,Sc1nc(S)nc(S)n1,15.9%
4,O=C(O)c1cc(C(=O)O)c(C(=O)O)cc1C(=O)O,-5.06%
5,CCc1ccc2c(c1)C(=O)c1ccccc1C2=O,-8.12%
6,CC(C)CCCCCCCOC(=O)c1ccc(C(=O)OCCCCCCCC(C)C)c(C(=O)OCCCCCCCC(C)C)c1,-12.5%
7,C/C=C1\[C@H]2C=C(C)C[C@]1(N)c1ccc(=O)[nH]c1C2,-15.4%
8,O=C(O)c1c2ccccc2cc2ccccc12,18%
9,O=[N+]([O-])c1ccc(Cl)cc1Cl,-5.44%
10,Cc1cc(C)n(CO)n1,14%
11,CC(C(=O)O)c1ccc2c(c1)Cc1cccnc1O2 (stereo not given),19.1%
12,CCCCCCOC(=O)c1ccccc1,8.73%
13,O=C(c1ccc(Cl)cc1)c1ccc(Cl)cc1,-10.3%
14,CCCCCCCCS,-19.7% [at 95.3 µM]
15,C=CC(C)CCC=C(C)C (stereo not given),19.9%
16,OCCCO,20% [at 95.3 µM]
17,O=C1c2ccccc2C(=O)c2c1ccc(O)c2O,18.4%
18,OCCOc1cccc(OCCO)c1,-14.7%
19,O=C(OCCCCCOC(=O)c1ccccc1)c1ccccc1,-12.5%
20,CCc1cnc(C(=O)O)c(C(=O)O)c1,12.3% [at 95.3 µM]

row,Compound,"activity change, negative = cytotoxicity"
1,Cc1c(-c2cccnc2)c2ccccc2n1CCCCC(=O)O,18.9%
2,O=C(O)c1ccc2cc(O)ccc2c1,-6.93%
3,CC(C)C/C=C(\C=O)c1ccccc1,-27.3%
4,Cc1ccc(S(=O)(=O)NC(=O)NC2CCCC2)cc1,-11.8%
5,CC(C)=CCC/C(C)=C/C=N/O,-11.2%
6,CC(=O)Oc1cccc2c1C(=O)c1c(OC(C)=O)cc(C(=O)O)cc1C2=O,-23.8%
7,CCCCCCCCNC,12.3%
8,C=C[Si]1(C)O[Si](C)(C=C)O[Si](C)(C=C)O[Si](C)(C=C)O1 (stereo not given),2.08%
9,CCCc1ccc(OC)cc1,17.4% [at 95.3 µM]
10,O=C(O)c1cccnc1Nc1cccc(C(F)(F)F)c1,-16.9%
11,S=c1[nH][nH]c(=S)s1,21.4%
12,NC(=O)c1cc[n+](CC2=C(C(=O)[O-])N3C(=O)[C@@H](NC(=O)Cc4cccs4)[C@H]3SC2)cc1,8.61% [at 39.1 µM]
13,NC(=O)c1ccccc1C(N)=O,14.7% [at 95.3 µM]
14,Cc1c(N=C=O)cccc1N=C=O,20.2% [at 95.3 µM]
15,CC(C)Oc1ccccc1O,-16.2%
16,CC(=O)S[C@H](C(=O)N[C@H]1Cc2ccccc2[C@H]2CCC[C@@H](C(=O)O)N2C1=O)C(C)C,18.3%
17,O=c1[nH]nc(-c2ccc([N+](=O)[O-])o2)o1,-23.9%
18,O=c1c2ccccc2oc2ccccc12,-12.1%
19,CCOC(OCC)OCC,17.6%
20,COC(=O)C(C)(C)C,5.99% [at 95.3 µM]
